Screening data from PubChem BioAssay.
KLF5 inh: KLF5 expression inhibitors, primary screen, DLD-1 cells, luminescence | DLD-1 KLF5 promoter-luciferase reporter | actives 0.23% (n = 290,000) | inhibition, % at 5 µM;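 active means inhibition above a per-plate limit of that plate's mean compound inhibition plus 3 SD, cut at about 60% in these data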;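 further: 0% = DMSO wells and 100% = LY294002 at 200 µM; higher means less KLF5 promoter-driven luciferase light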
aSyn UTR inh: MLPCN primary screen, SNCA 5' untranslated region; alpha-synuclein 5'UTR reporter, inhibitor activity; actives 0.82% (n = 300,000); inhibition, % (tested at 7.5 µM); in the data active means inhibition above about 60%; inconclusive means no clear call, values can overlap the other calls;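 further: H4 neuroglioblastoma cells stably carrying SNCA 5'UTR luciferase fusion; 0% = DMSO wells and 100% = positive control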
Gli-Sufu block: Gli-Sufu pathway antagonists, primary screen, luciferase luminescence, Sufu-KO-LIGHT cells, uHTS. Sufu-KO-LIGHT fibroblasts, Gli luciferase reporter luminescence. inhibition, % at 5 µM. actives 0.74% (n = 340,000);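 active means inhibition above about 55%, limit read from the data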;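 further: 0% = DMSO-treated cells and 100% = wells with medium but no cells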
Jurkat NFkB inh: inhibitors of induced NF-kB luciferase reporter, primary screen, TCR NF-kB activation inhibitor project, cell-based, luminescence, uHTS; Jurkat, PMA/ionomycin-induced NF-kB luciferase reporter; inhibition, % at 4 µM; actives 0.53% (n = 330,000); in the data active means inhibition above about 50%
697 NFkB inh: inhibitors of PMA/ionomycin-induced NF-kB reporter, 697 cells, primary screen, B-cell NF-kB inhibitor project, cell-based, luminescence, uHTS | inhibition, % at 4 µM | actives 0.33% (n = 330,000) | 697 B-cell NF-kB luciferase reporter, 16 h; in the data active means inhibition above about 35%
Mdm2-MdmX inh: inhibitors of human Mdm2-MdmX association, primary screen, cell-based, luminescence, split luciferase, SaOS-2, uHTS | Protein Mdm4 (Homo sapiens) + E3 ubiquitin-protein ligase Mdm2 (Homo sapiens), … | SaOS-2 split-luciferase Mdm2/MdmX complementation | inhibition, % at 8 µM | actives 3% (n = 330,000);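 active means inhibition of at least 50% at 8 µM in the primary screen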
KLF5 inh confirm: KLF5 expression inhibitors, confirmation, DLD-1 cells, luminescence; AID 1834, 2009; inhibition, % at 4 µM; DLD-1 KLF5 promoter firefly luciferase reporter; actives 79% (n = 610); shares compounds with KLF5 inh;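 active means inhibition above a set limit taken from the earlier primary screen, cut at about 63% in these data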;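 further: 0% = DMSO wells and 100% = LY294002 at 200 µM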
IEC-6 tox: cytotoxicity in rat IEC-6 cells, cytotoxicity control for KLF5 inhibitor project, cell-based, luminescence, triplicate. shares compounds with KLF5 inh. IEC-6 rat intestinal cells, viability luminescence. inhibition, % at 4 µM. actives 56% (n = 610). AID 1905, 2009; in the data active means inhibition above about 23%;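 further: cells exposed to compounds for 48 hours before viability read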
Jurkat NFkB conf: PMA/ionomycin-induced NF-kB reporter inhibitors, Jurkat retest, confirmation, T-cell NF-kB inhibitor project, cell-based, luminescence, single concentration; shares compounds with Jurkat NFkB inh; Jurkat NF-kB luciferase, 16 h; inhibition, % at 4 µM; actives 27% (n = 2,700);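 active means inhibition reaching about 45% at 4 µM in either replicate, limit read from the data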;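 further: plate controls were PMA/ionomycin stimulated DMSO wells for no effect and unstimulated DMSO wells for full effect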
697 NFkB conf: PMA/ionomycin-induced NF-kB reporter inhibitors, 697 retest, confirmation, B-cell NF-kB inhibitor project, cell-based, luminescence, single concentration; shares compounds with 697 NFkB inh; 697 B-cell NF-kB luciferase, 16 h; inhibition, % at 4 µM; actives 35% (n = 2,000); AID 449746, 2010; in the data active means inhibition mostly above about 28%, no sharp cut-off; inactive means mostly below about 22%
Mdm2-MdmX conf: Mdm2-MdmX complex disruptors, retested hits, confirmation, luminescence, single concentration. actives 55% (n = 10,000). Mdm2-MdmX binding, luminescent assay. inhibition, % at 8 µM. shares compounds with Mdm2-MdmX inh; in the data active means inhibition above about 40%
Full FLuc ctr: full-length luciferase signal inhibition, confirmation, counter-screen for Mdm2/MdmX interaction inhibitor project, cell-based, single concentration, SaOS-2; shares compounds with Mdm2-MdmX inh; SaOS-2 full-length luciferase counterscreen, luminescence; inhibition, % at 8 µM; actives 77% (n = 6,200); AID 504607, 2011;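 active means mean inhibition at 8 µM reaching about 37%, which flags the compound as non-specific, limit read from the data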;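 further: p53-null SaOS-2 cells with luciferase driven by a doxycycline-inducible promoter; compound on cells about two nights before reading with doxycycline added after day one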
The depositor's hits bear a star; u = inconclusive; x = no result shown. This is a sample that favours compounds with a hit; in the whole collection about 4.1% have one here.

SMILES	KLF5 inh	aSyn UTR inh	Gli-Sufu block	Jurkat NFkB inh	697 NFkB inh	Mdm2-MdmX inh	KLF5 inh confirm	IEC-6 tox	Jurkat NFkB conf	Mdm2-MdmX conf	Full FLuc ctr	others
COC(=O)c1cccc(NC(=O)c2cccnc2C(=O)O)c1C	5	5	-10	0	10	-25	x	x	x	x	x
C=CCOC(=O)c1[nH]c2c(c1C)C(=O)CC(c1ccco1)C2 (stereo not given)	90*	69*	54	74*	-15	63*	84*	60*	50*	55*	86*
CC(=O)c1ccc(NC(=O)CN2CCN(CC(=O)Nc3ccc(C(C)=O)cc3)CC2)cc1	-26	4	-15	-4	0	-6	x	x	x	x	x
CCCOc1ccc(C(=O)NCCCn2ccnc2)cc1	-21	-10	1	-10	22	9	x	x	x	x	x
CC(=O)n1cc(CO)c2ccccc21	-12	3	-5	-5	12	16	x	x	x	x	x
CCOC(=O)C1CCN(S(=O)(=O)c2ccc3oc(=O)ccc3c2)CC1	2	-6	-7	2	-5	11	x	x	x	x	x
COc1ccc(/C=N/NC(=O)c2[nH]c3ccc(Cl)cc3c2-c2ccccc2)c(C(=O)O)c1OC	-9	0	6	15	13	17	x	x	x	x	x
COc1cc(-c2noc(C)c2C#Cc2ccccn2)cc(OC)c1OC	62*	86*	24	60*	-26	65*	71*	61*	37	78*	77*
COc1ccccc1N1CCN(Cc2cc(Br)c(O)c3ncccc23)CC1	93*	77*	58*	47	-111	61*	65*	-2	x	60*	60*
NC(=O)CN1C(=O)NC2(CCCc3ccccc32)C1=O (stereo not given)	1	-23	-8	7	23	30	x	x	x	x	x
COc1ccc(OC)c(N/C=C/C(=O)c2ccccc2)c1	70*	83*	-35	-12	-220	58*	76*	2	x	62*	155*
O=C(Nc1nccs1)c1cc2c(s1)CCCCC2	75*	72*	8	-39	-307	33	70*	-1	x	x	x	697 NFkB conf=-356
Cc1nc(-c2ccccc2)sc1-c1ccn[nH]1	-141	-6	-139	-185	-201	-195	x	x	-118	x	x
c1cc2c(cc1C1=NNC(=NC3CC3)SC1)OCCO2	79*	111*	77*	60*	57*	92*	102*	30*	78*	86*	56*	697 NFkB conf=24
CCOC(=O)c1c(C)[nH]c(C2=NNC(=NC3CC3)SC2)c1C	-44	-2	25	-82	-102	40	x	x	x	x	x
Cc1ccc(N/C=C(/C#N)c2ccsc2)cc1C	-8	-172	-10	-172	-161	-250	x	x	-48	x	x
CC(C)(C)c1ccc(-c2noc(CCC(=O)NCc3ccco3)n2)cc1	62*	77*	70*	-48	96*	-153	65*	11	x	x	x	697 NFkB conf=94*
N/C(=N\OCc1ccc([N+](=O)[O-])cc1)c1ccccn1	88*	112*	-20	60*	23	76*	97*	-3	65*	67*	44*
O=C(NC(Nc1nc2ccc([N+](=O)[O-])cc2s1)(C(F)(F)F)C(F)(F)F)c1ccccc1Cl	77*	86*	93*	78*	-37	100*	87*	90*	70*	100*	15
CC1=NN(C(N)=S)C(=O)C1N=Nc1ccc(Br)cc1 (stereo not given)	-150	-115	-49	-93	-314	-78	x	x	x	x	x	697 NFkB conf=-7
CCOc1ccccc1N1CC(C(=O)Nc2c(C)n(C)n(-c3ccccc3)c2=O)CC1=O (stereo not given)	10	-4	-10	8	13	7	x	x	x	x	x
CCCN1C=CC(=C2C(=O)c3ccccc3C2=O)C=C1	107*	132*	79*	69*	44*	88*	106*	24*	75*	94*	55*	697 NFkB conf=20
O=C(CCN1C(=O)c2ccccc2C1=O)Nc1ccc(-c2nc3ccccc3s2)cc1	-41	26	-81	-165	-294	-110	x	x	-95	x	x	697 NFkB conf=-126
O=C(Nc1nc2cc3c(cc2s1)OCO3)C1=COCCO1	78*	95*	-38	-12	-185	52*	49	12	x	28	x
c1ccc(C2=Nn3c(nnc3-c3ccccn3)SC2)cc1	-11	11	7	-4	-42	-29	x	x	x	x	x
CSc1nc(N(C)NC(=O)c2ccccc2)c2ccccc2n1	76*	54	-4	49	9	56*	75*	65*	x	52*	69*
COc1ccccc1C1=NOC(COc2ccc3c(C)cc(=O)oc3c2)C1 (stereo not given)	71*	13	45	67*	-4	58*	81*	61*	39	58*	88*
O=C(Nc1nc2cc3c(cc2s1)OCCO3)c1ccco1	86*	66*	-15	24	-99	71*	81*	15	x	68*	74*
Clc1cccc(-c2nnc(-c3ccccc3)o2)c1	-153	-38	-4	-184	-227	-188	x	x	-93	x	x
